Screening results from PubChem BioAssay.
In the library only some 19% were active in any assay of this set; here they are far more common.
Giardia killer: Giardia lamblia killing; AID 540267; hit rate 0.15% among 340,000; activity change, % at 7.66 µM, hits read low; Giardia lamblia trophozoite viability; in the data active = activity change below about -80%; inconclusive = between about -30% and that limit;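 note: parasites exposed to compound for two days anaerobically before the ATP read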
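Trophozoites 100 cells/well + cpd; 48 hrs, 37 deg C, anaerobic. ATPLite 1-Step added, 15-30 min RT, luminescence read (ATP-based viability).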
TDP1 cell CPT: growth inhibition of DT40 Tdp1-/-;hTDP1 cells with camptothecin (screen for TDP1 inhibitors); chicken DT40 Tdp1-/-;hTDP1 cells + 20 nM CPT, ATP luminescence, 48 h; Potency, µM (doses to about 46.2 µM), usual class: inhibitors; hit rate 12% among 420,000; note: nearly all actives have a fitted effect of over 55% in size
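Chicken DT40 Tdp1-/- cells stably complemented with human TDP1 were seeded at 400 cells/well in medium containing 20 nM camptothecin, exposed to pin-transferred compounds, and grown at 37 °C for at least 48 hr. Viability was read as ATP luminescence.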
IL1B secr inh: inhibitors of inflammasome signaling (IL-1 beta secretion). THP-1 LPS/ATP IL-1B secretion, AlphaLISA, 16 h; active compounds read low. AID 743279. hit rate 4.7% among 360,000. activity change, % at 57.5 µM; in the data active = activity change below about -50%; inconclusive = mostly about -30% to -49%
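Secreted IL-1B measured by AlphaLISA bead assay after 16 h compound exposure of THP-1 cells; compounds (final up to 57.5 uM) added 1 h before LPS (250 ng/mL) and ATP (1.25 mM) stimulation; lower signal means less secretion.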
DT40 TDP1 no CPT: qHTS for Inhibitors of human tyrosyl-DNA phosphodiesterase 1 (TDP1): qHTS in cells in absence of CPT; DT40 Tdp1-/- hTDP1 cells, no CPT, ATP luminescence, 48 h; Potency, µM (doses to about 46.2 µM), most hits filed as inhibitors; hit rate 15% among 420,000; note: nearly all actives have a fitted effect of over 55% in size
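Chicken DT40 Tdp1-/- cells stably complemented with human TDP1 were seeded at 400 cells/well with DMSO in place of 20 nM camptothecin. After compound pinning, cells grew at least 48 hr at 37 °C; viability read by CellTiter-Glo luminescence.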
ELG1 repair inh: inhibitors of ELG1-dependent DNA repair in HEK293T cells; Potency, µM (top dose mostly 46.1 µM), actives largely listed as inhibitors; hit rate 2.3% among 330,000; HEK293T ELG1-luciferase reporter, luminescence, 16 h; DNA damage induced by 5-fluorouridine; note: nearly all actives have a fitted effect of over 55% in size
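Reporter activity after DNA damage by 5-fluorouridine is monitored. Compound-treated cells incubate 16 hr at 37 °C, then ONE-Glo is added for 30 min before luminescence reading.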
TDP1 inh: TDP1 (human) enzyme inhibition. recombinant TDP1, AlphaScreen DNA substrate cleavage. hit rate 0.28% among 350,000. Q9NUW8. Potency, µM (top dose mostly 130 µM), most hits filed as inhibitors; note: nearly all actives have a fitted effect of over 40% in size
Target sequence (Q9NUW8 whole entry, looked up): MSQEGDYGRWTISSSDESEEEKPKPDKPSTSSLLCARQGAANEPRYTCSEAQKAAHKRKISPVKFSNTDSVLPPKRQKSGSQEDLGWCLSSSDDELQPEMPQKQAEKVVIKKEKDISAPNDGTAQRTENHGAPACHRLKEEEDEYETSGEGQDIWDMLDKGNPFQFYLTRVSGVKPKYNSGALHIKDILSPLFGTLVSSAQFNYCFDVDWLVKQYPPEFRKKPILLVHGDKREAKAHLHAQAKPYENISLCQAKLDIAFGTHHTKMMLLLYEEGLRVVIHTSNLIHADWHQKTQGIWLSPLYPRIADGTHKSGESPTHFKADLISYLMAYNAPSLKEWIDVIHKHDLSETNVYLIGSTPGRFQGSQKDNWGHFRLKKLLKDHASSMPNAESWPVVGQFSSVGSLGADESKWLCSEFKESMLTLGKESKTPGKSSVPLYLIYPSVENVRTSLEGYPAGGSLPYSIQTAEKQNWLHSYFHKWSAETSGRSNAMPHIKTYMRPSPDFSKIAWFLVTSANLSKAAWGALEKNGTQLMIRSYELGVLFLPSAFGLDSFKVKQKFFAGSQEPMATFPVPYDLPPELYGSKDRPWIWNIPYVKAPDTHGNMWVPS
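Steps: enzyme plus compound, 15 min RT; add biotin/phosphotyrosine-FITC oligonucleotide (15 nM final), react 5 min; add donor/acceptor beads (10 ug/ml final), 10 min; read AlphaScreen. Tdp1 at 1 nM final.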
A number is an active result. Unless noted, calls come from the whole dose curve; as a rule, active = well fitted curve in the direction sought with a large enough effect; inconclusive = small, poorly fitted or top-dose-only effect, or another doubt; inactive = no such curve, though single readings can be large; an effect the other way counts as inactive or inconclusive.

How did c1ccc2c(c1)ncn2Cc1nnc2sc(-c3ccc4c(c3)OCO4)nn12 do in these assays?
Giardia killer: inactive; TDP1 cell CPT: inconclusive; IL1B secr inh: inactive; DT40 TDP1 no CPT: 14.6µM; ELG1 repair inh: inactive; TDP1 inh: inactive

What do the screens show for `COc1ccc(/C=N/NC(=O)c2ccn[nH]2)cc1COc1ccc(F)cc1`?
Giardia killer: inactive; TDP1 cell CPT: 16.4µM; IL1B secr inh: inactive; DT40 TDP1 no CPT: inconclusive; ELG1 repair inh: inactive; TDP1 inh: inactive

Results for COc1ccc(N2C(=O)CC(Sc3nc4ccccc4s3)C2=O)cc1OC (stereo not given) ?
Giardia killer: inactive; TDP1 cell CPT: 4.61µM; IL1B secr inh: inactive; DT40 TDP1 no CPT: 2.91µM; ELG1 repair inh: inactive; TDP1 inh: inactive

What do the screens show for `C#CCN(C[C@@H]1[C@@H](OC(=O)NCCCCCC)[C@@H](OC(=O)NCCCCCC)Cn2c(=O)ccc(=O)n21)S(=O)(=O)c1ccc(C)cc1`?
TDP1 cell CPT: 4.61µM; IL1B secr inh: -107.4; DT40 TDP1 no CPT: 3.26µM

What do the screens show for `COc1ccccc1Cn1c(CNS(=O)(=O)c2ccc(CC(C)C)cc2)nc2cccnc21`?
TDP1 cell CPT: 21µM; DT40 TDP1 no CPT: 13µM; TDP1 inh: inactive

What do the screens show for `C=C(c1ccccc1)c1ccc(N(C)C)cc1`?
Giardia killer: inactive; TDP1 cell CPT: inactive; IL1B secr inh: inactive; DT40 TDP1 no CPT: inactive; ELG1 repair inh: inactive

Results for COc1ccc2oc(C(=O)N(C)Cc3ccc4c(c3)OCCO4)c(C)c2c1 ?
Giardia killer: inactive; TDP1 cell CPT: inconclusive; IL1B secr inh: inactive; DT40 TDP1 no CPT: inconclusive; ELG1 repair inh: inactive

What do the screens show for `COc1ccc(C2=Nc3ccccc3N(C(=O)c3ccc(C(F)(F)F)cc3)C2C(=O)Nc2c(C)cccc2C)cc1` (stereo not given)?
TDP1 cell CPT: inconclusive; IL1B secr inh: inactive; DT40 TDP1 no CPT: inconclusive

What do the screens show for `COc1cc(OC)cc(C(=O)NCCc2csc(-c3cccc(C)c3)n2)c1`?
TDP1 cell CPT: 15µM; DT40 TDP1 no CPT: 16µM; TDP1 inh: inactive

How did COC(=O)c1sccc1S(=O)(=O)N(CC(=O)Nc1cc(C)cc(C)c1)c1ccc(Cl)cc1 do in these assays?
TDP1 cell CPT: inconclusive; DT40 TDP1 no CPT: inconclusive; TDP1 inh: inactive

How did COc1ccccc1-n1cnnc1SCC(=O)Nc1cccc(S(N)(=O)=O)c1 do in these assays?
Giardia killer: inactive; TDP1 cell CPT: inactive; IL1B secr inh: inactive; DT40 TDP1 no CPT: inactive; ELG1 repair inh: inactive; TDP1 inh: inactive

What do the screens show for `Cc1ccc(C)c(N2CCN(CCCNC(=O)c3ccc4nc(N5CCC(C)CC5)sc4c3)CC2)c1`?
TDP1 cell CPT: 14.6µM; DT40 TDP1 no CPT: 9.2µM; TDP1 inh: inactive

What do the screens show for `OCC1(Cc2ccc(F)cc2F)CCCN(CCCc2ccccc2)C1` (stereo not given)?
Giardia killer: inactive; TDP1 cell CPT: inconclusive; IL1B secr inh: -55.0; DT40 TDP1 no CPT: 14.6µM; ELG1 repair inh: inactive

What do the screens show for `CCOC(=O)c1c(S(=O)(=O)N2CCCC(C(=O)N(C)Cc3ccccc3)C2)c(C)n(C)c1C` (stereo not given)?
TDP1 cell CPT: 11.6µM; DT40 TDP1 no CPT: inconclusive; TDP1 inh: inactive

What do the screens show for `CC(=O)N1N=C(c2ccccc2)CC1c1cn(C)c2ccccc12` (stereo not given)?
Giardia killer: inactive; TDP1 cell CPT: inconclusive; IL1B secr inh: inconclusive; DT40 TDP1 no CPT: 21µM; ELG1 repair inh: inconclusive; TDP1 inh: inactive

What do the screens show for `CC1Cc2cc(S(=O)(=O)N3CCN(c4ccccc4F)CC3)ccc2N1C(=O)C1CC1` (stereo not given)?
Giardia killer: inactive; TDP1 cell CPT: inconclusive; IL1B secr inh: inactive; DT40 TDP1 no CPT: 23µM; ELG1 repair inh: inactive; TDP1 inh: inactive

What do the screens show for `CCc1nnc(NC(=O)c2ccc(S(=O)(=O)N(CCOC)CCOC)cc2)o1`?
Giardia killer: inactive; TDP1 cell CPT: inactive; IL1B secr inh: inactive; DT40 TDP1 no CPT: inactive; ELG1 repair inh: inactive; TDP1 inh: inactive

Results for Cc1ccc(/C=C2/NC(=O)N(Cc3ccccc3)C2=O)s1 ?
Giardia killer: inactive; TDP1 cell CPT: inconclusive; IL1B secr inh: inactive; DT40 TDP1 no CPT: inactive; ELG1 repair inh: inconclusive; TDP1 inh: inactive

How did O=C(CN(Cc1cccs1)C(=O)CSc1nnc(COc2ccccc2)o1)NC1CCCCC1 do in these assays?
Giardia killer: inactive; TDP1 cell CPT: inconclusive; IL1B secr inh: inactive; DT40 TDP1 no CPT: inconclusive; ELG1 repair inh: 18µM; TDP1 inh: inactive

What do the screens show for `COCCCn1c(C)cc(C(=O)CN2c3cccc4cccc(c34)S2(=O)=O)c1C`?
Giardia killer: inactive; TDP1 cell CPT: 29.1µM; IL1B secr inh: inconclusive; DT40 TDP1 no CPT: 16.4µM; ELG1 repair inh: inactive; TDP1 inh: inactive

Results for CC(Oc1cccc(Cl)c1)C(=O)Nc1cc(S(=O)(=O)N2CCCCC2)ccc1N1CCOCC1 (stereo not given) ?
Giardia killer: inactive; TDP1 cell CPT: inconclusive; IL1B secr inh: inactive; DT40 TDP1 no CPT: inconclusive; ELG1 repair inh: inconclusive

Results for Cn1c(N)c(C(=O)c2ccc(C#N)cc2)c(=O)n(C)c1=O ?
Giardia killer: inactive; TDP1 cell CPT: inactive; IL1B secr inh: inactive; DT40 TDP1 no CPT: inactive; ELG1 repair inh: inactive; TDP1 inh: inactive

What do the screens show for `CCNC(=O)COC(=O)c1cc(S(=O)(=O)N2CCCc3ccccc32)ccc1Cl`?
Giardia killer: inactive; TDP1 cell CPT: inactive; IL1B secr inh: -94; DT40 TDP1 no CPT: inactive; ELG1 repair inh: inactive; TDP1 inh: inactive

Results for O=C(CSc1nc(Nc2ccccc2)nc(N2CCOCC2)n1)NC1CCCCC1 ?
Giardia killer: inactive; TDP1 cell CPT: inconclusive; IL1B secr inh: inactive; DT40 TDP1 no CPT: inconclusive; ELG1 repair inh: inactive; TDP1 inh: inactive

What do the screens show for `Cc1cc(=O)[nH]c2nnc(SCC(=O)Nc3ccc(OC(F)(F)F)cc3)n12`?
TDP1 cell CPT: inactive; DT40 TDP1 no CPT: inactive; TDP1 inh: inactive

What do the screens show for `Cc1ccc(S(=O)(=O)Nc2cc(C)cn(Cc3ccc(F)cc3)c2=O)cc1`?
Giardia killer: inactive; TDP1 cell CPT: 26µM; IL1B secr inh: inactive; DT40 TDP1 no CPT: inconclusive; ELG1 repair inh: inconclusive

Results for O=C(c1cccc(F)c1)N1CCN(c2ccc([N+](=O)[O-])c(N3CCOCC3)c2)CC1 ?
Giardia killer: inactive; TDP1 cell CPT: inactive; IL1B secr inh: inactive; DT40 TDP1 no CPT: inconclusive; ELG1 repair inh: inactive; TDP1 inh: inactive

How did S=C(NCc1ccccc1)N1CCn2cccc2C1c1cccnc1 (stereo not given) do in these assays?
Giardia killer: inactive; TDP1 cell CPT: inactive; IL1B secr inh: inactive; DT40 TDP1 no CPT: inactive; ELG1 repair inh: inconclusive; TDP1 inh: inactive

Results for COc1ccc(-c2c(C(=O)c3ccccc3)[nH]c(N)c2C(=O)NC2CC2)cc1OC ?
TDP1 cell CPT: inactive; IL1B secr inh: inactive; DT40 TDP1 no CPT: inconclusive
